Screening data from PubChem BioAssay.
An excerpt weighted towards active compounds, which were near 3.6% of everything screened.
HTT prom inh: Primary qHTS for Identification of Small Molecule Inhibitors of Huntingtin Promoter Activity. 48,000 compounds, 0.93% hits. AID 1508623, 2021. HEK293 HTT promoter firefly luciferase reporter, 24 h. Potency, µM (doses to about 57.5 µM), usual class: inhibitors; note: nearly all actives have a fitted effect of over 50% in size
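Firefly luciferase readout (Dual-Glo, 10 min RT) after 24 h, 37 °C compound exposure (final up to 57.5 uM) of HEK293 reporter cells cultured 24 h beforehand; PTC124 at 50 uM final as control inhibitor; activity scaled vehicle 0%, zero RLU -100%.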
PMP22 txn: Cell-based coincidence reporter assay to measure PMP22 gene transcription in S16 Pmp22-F2sN cells - Primary screen. S16 Pmp22-F2sN Schwann cells, FLuc/NLuc coincidence luminescence, 24 h. Potency, µM (top dose mostly 57.5 µM), usual class: inhibitors. 43,000 compounds, 2% hits; active = clear falling dose curves in both reporters; inconclusive = both reporters move, but less clearly or upward; inactive = either reporter flat; the % is the NLuc reporter signal
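Reporter cells (S16 Pmp22-F2sN, 500–1,000 per well) exposed to compounds for 24 h, 37C, 5% CO2; lysis with FLuc read after 10 min, then Stop&Glo and NLuc read after 10 min.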
SKOV3 invasion: Primary qHTS assay for Inhibitors of ovarian cancer metastasis using an organotypic tumor microenvironment (TME) model; Potency, µM (titrated, usually from 45.8 µM), most hits filed as inhibitors; 46,000 compounds, 0.1% hits; SKOV3ip1-GFP adhesion/invasion on 3D omental model, fluorescence; AID 1963576, 2024; note: nearly all actives have a fitted effect of over 65% in size
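Primary human omental fibroblast/mesothelial 3D culture pre-formed 48 h. SKOV3ip1-GFP cells added with compounds (0.36-46 umol/L), incubated 2 h RT/16 h 37 C, fixed; GFP cells quantified at 488/509 nm.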
S16 F2sN tox: Cell viability qHTS assay in S16 Pmp22-F2sN cells; 43,000 compounds, 0.48% hits; S16 Pmp22-F2sN Schwann cells (luciferase reporters placed in the Pmp22 gene) viability, CellTiter-Glo, 24 h; AID 1508642, 2021; Potency, µM (top dose mostly 57.5 µM), actives largely listed as cytotoxic; note: nearly all actives have a fitted effect of over 65% in size
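CellTiter-Glo counter-screen, qHTS, 1536-well. Cells: S16(c9) Pmp22-F2sN, 500-1,000/well in DMEM + 10% FBS. Cpd 23 nL pin transfer, 24 h, 37C/5% CO2. Read: luminescence, CCD imager.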
HTT-AS act: Primary qHTS for Identification of Small Molecule Activators of Huntingtin-Antisense Promoter Activity. HEK293 HTT-AS promoter firefly luciferase reporter, 24 h; response scale: percent change from vehicle, -100% = no light. Potency, µM (series often up to 57.5 µM), usual class: activators. 48,000 compounds, 0.24% hits. AID 1508624, 2021; note: nearly all actives have a fitted effect of over 55% in size
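Quantitative HTS used concentration series of up to 57.5 uM final on HEK293 luciferase reporter cells, 24 h at 37 degrees C. Readout was Dual-Glo firefly luminescence.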
pS6 MEF inh: Acumen qHTS Assay for Inhibitors of the mTORC1 Signaling Pathway in MEF (Tsc2-/-, p53-/-) Cells: Sytravon; Potency, µM (doses to about 38.3 µM), actives largely listed as inhibitors; 44,000 compounds, 0.78% hits; Tsc2-/- p53-/- MEF, phospho-rpS6 immunofluorescence/PI, 24 h; AID 493208, 2011; note: nearly all actives have a fitted effect of over 50% in size
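Cell-based qHTS: Tsc2-/- p53-/- MEF, 24 h cpd, 37 °C; fix/perm, anti-phospho-S6 Alexa-488 + PI; Acumen 488 nm scan; pS6/PI ratio, % positive cells; rapamycin 7.5 nM = inhibition ref; PI count = viability.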
NLuc sat counter: Biochemical NLuc saturation counterscreen for small molecule modulators of PMP22 gene expression - Nano-Glo assay; shares compounds with PMP22 txn; Secreted NLuc enzyme (filtered S16 cell medium), Nano-Glo luminescence; Potency, µM (series often up to 57.5 µM), most hits filed as inhibitors; 690 compounds, 4% hits; AID 1508638, 2021
NLuc Km counter: Biochemical coelenterazine-based NLuc counterscreen for small molecule modulators of PMP22 gene expression - Km assay | shares compounds with PMP22 txn | Potency, µM (titrated, usually from 57.5 µM), most hits filed as inhibitors | secreted NLuc enzyme, coelenterazine luminescence, Km conditions | 690 compounds, 5% hits
FLuc counter: Biochemical FLuc counterscreen for small molecule modulators of PMP22 gene expression. shares compounds with PMP22 txn. purified P. pyralis FLuc, luminescence, 10 min. Potency, µM (series often up to 57.5 µM), actives largely listed as inhibitors. 690 tested, under 10 active
Target sequence (P08659 whole entry, looked up): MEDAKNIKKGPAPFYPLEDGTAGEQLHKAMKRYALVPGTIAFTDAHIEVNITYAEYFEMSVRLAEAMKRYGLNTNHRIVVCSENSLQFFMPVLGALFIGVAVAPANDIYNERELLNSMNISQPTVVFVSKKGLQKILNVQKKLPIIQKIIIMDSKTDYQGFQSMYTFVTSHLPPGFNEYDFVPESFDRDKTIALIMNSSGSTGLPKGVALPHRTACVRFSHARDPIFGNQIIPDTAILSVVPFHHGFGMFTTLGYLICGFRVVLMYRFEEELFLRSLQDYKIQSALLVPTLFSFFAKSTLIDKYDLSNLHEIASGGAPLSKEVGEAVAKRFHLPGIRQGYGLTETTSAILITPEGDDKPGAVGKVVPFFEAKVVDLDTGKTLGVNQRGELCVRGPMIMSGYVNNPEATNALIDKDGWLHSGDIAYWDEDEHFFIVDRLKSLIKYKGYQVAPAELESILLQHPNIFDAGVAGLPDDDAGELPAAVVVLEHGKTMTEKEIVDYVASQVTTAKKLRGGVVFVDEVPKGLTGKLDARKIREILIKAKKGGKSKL
S16 viab conf: Cell viability qHTS assay in S16 Pmp22-F2sN cells - Confirmatory screen; Potency, µM (series often up to 57.5 µM), actives largely listed as cytotoxic; S16 Schwann cells viability, CellTiter-Glo ATP luminescence, 24 h; AID 1508641, 2021; 690 compounds, 7% hits; shares compounds with PMP22 txn
PMP22 txn conf: Cell-based coincidence reporter assay to measure PMP22 gene transcription in S16 Pmp22-F2sN cells - Confirmatory screen | shares compounds with PMP22 txn | S16 Schwann cells Pmp22-F2sN, dual luciferase, 24 h | Potency, µM (series often up to 57.5 µM), hits mostly inhibitors | 690 compounds, 22% hits; active = clear falling dose curves in both reporters; inconclusive = both reporters move, but less clearly or upward; inactive = either reporter flat; the % is the FLuc reporter signal
Numbers stand for hits; . = inactive; ? = inconclusive; / = no result shown. Unless noted, calls come from the whole dose curve; as a rule, active = well fitted curve in the direction sought with a large enough effect; inconclusive = small, poorly fitted or top-dose-only effect, or another doubt; inactive = no such curve, though single readings can be large; an effect the other way counts as inactive or inconclusive.

SMILES	HTT prom inh	PMP22 txn	SKOV3 invasion	S16 F2sN tox	HTT-AS act	pS6 MEF inh	NLuc sat counter	NLuc Km counter	FLuc counter	S16 viab conf	PMP22 txn conf
CCOC(=O)N[C@@H]1CC[C@@H]2[C@@H](C1)C[C@H]1C(=O)O[C@H](C)[C@H]1[C@@H]2C=Cc1ccc(-c2cccc(F)c2)cn1	?	/	.	/	.	/	/	/	/	/	/
COc1ccc(-c2noc(CSc3nnc(-c4ccncc4)n3-c3cccc(C)c3)n2)cc1OC	?	10µM	.	.	.	.	?	?	.	.	.
COc1cc(Cl)c(NS(=O)(=O)c2ccc(-c3coc(C)n3)cc2)c(OC)c1	?	13µM	.	.	.	?	?	?	.	?	.
COc1ccccc1N1CCN(C(=O)CSc2nc(-c3ccc(C(C)C)cc3)no2)CC1	?	?	.	.	.	.	/	/	/	/	/
CCc1ccccc1NC(=O)Cn1c(=O)c2cccn2c2ccc(F)cc21	.	.	.	.	.	.	/	/	/	/	/
C=C1C(=CC=C2CCC[C@]3(C)[C@@H]([C@H](C)CCCC(C)(C)O)CC[C@@H]23)C[C@@H](O)C[C@@H]1O	.	/	.	/	.	/	/	/	/	/	/
Cc1ccc(Cl)cc1NC(=O)c1oc2ccc(S(=O)(=O)N3CCCCC3)cc2c1C	.	.	.	.	.	.	/	/	/	/	/
Cc1ccc(C)c(N2CCN(C(=O)C3CCCN(S(=O)(=O)c4ccc5c(c4)oc(=O)n5C)C3)CC2)c1 (centres undefined)	?	15µM	.	.	.	.	.	.	.	.	?
CC(C)(C)c1cc(C(C)(C)C)c(NC(=O)c2c[nH]c3ccccc3c2=O)cc1O	.	/	.	/	.	/	/	/	/	/	/
CC(=O)c1ccc(NC(=O)CSC2=Nc3ccccc3N=C(c3ccc(F)cc3)C2)cc1	.	15µM	.	?	.	.	?	?	.	.	?
CCc1nn(CC(=O)N2CCN(c3cccc(C)c3C)CC2)c(=O)c2cc3sccc3n12	.	.	.	.	.	.	/	/	/	/	/
Cc1ccc(Cl)cc1NC(=O)c1oc2ccc(S(=O)(=O)N3CCC4(CC3)OCCO4)cc2c1C	.	7.5µM	.	.	.	.	.	.	.	?	?
COc1ccc(NC(=O)c2ccc3c(=O)n4nc(Nc5ccccc5C)sc4nc3c2)cc1Cl	.	11µM	.	.	.	.	.	?	.	24µM	15µM
Cc1c(C(=O)Nc2ccccc2Br)oc2ccc(S(=O)(=O)N3CCCCC3)cc12	.	?	.	.	.	.	.	.	.	.	?
COc1ccc2c(c1)CC[C@@H](CN(C)CC(=O)O)[C@H]2c1ccccc1	?	/	.	/	.	/	/	/	/	/	/
Cc1cnc(-c2cnc(NCCNc3ccc(C#N)cn3)nc2-c2ccc(Cl)cc2Cl)[nH]1	.	/	.	/	.	/	/	/	/	/	/
COc1ccc(N2CCN(c3c4c(nc5nncn35)CCC4)CC2)cc1	?	13µM	.	.	.	?	?	.	.	.	?
CC(C)(O)CC(=O)NCCn1ccc2ncnc(Nc3ccc(Oc4cccc(C(F)(F)F)c4)c(Cl)c3)c21	.	/	.	/	.	/	/	/	/	/	/
Cc1c(C(=O)Nc2ccccc2Cl)oc2ccc(S(=O)(=O)N3CCCCC3)cc12	.	14µM	.	.	.	.	.	.	.	.	?
CCc1cccc(C)c1NC(=O)c1nc2ccccc2nc1N1CCCCC1	.	?	.	.	.	.	.	?	.	.	.
Cc1ccc(Nc2ncnc3sc4c(c23)CCC(C)C4)cc1C (centres undefined)	.	.	.	.	.	.	/	/	/	/	/
C[C@H](NC(=O)c1sccc1OCc1ccc(Cl)cc1)c1ccccc1	?	/	.	/	.	/	/	/	/	/	/
CCOc1ccccc1NC(=O)CSc1nc2c(oc3ccccc32)c(=O)n1Cc1ccco1	.	11µM	.	?	.	.	.	.	.	.	.
Cn1c(=O)c2c(-c3ccccc3Br)n(C(C)(C)C)cc2n(C)c1=O	.	16µM	.	.	.	.	?	.	.	?	.
Cc1cnc(Nc2ccc(N3CCN(C)CC3)cc2)nc1Nc1cccc(S(=O)(=O)NC(C)(C)C)c1	.	/	.	/	.	/	/	/	/	/	/
CCOC(=O)[C@H]1O[C@H]1C(=O)N[C@@H](CC(C)C)C(=O)NCCC(C)C	.	/	.	/	.	/	/	/	/	/	/
COc1ccc(N2CCN(C(=O)c3nc(SC)ncc3Cl)CC2)cc1	.	.	.	.	.	.	/	/	/	/	/
C[C@@H]1[C@H](C)CC[C@]2(C(=O)O)CC[C@]3(C)C(=CC[C@@H]4[C@@]5(C)C[C@@H](O)[C@H](O)[C@@](C)(CO)[C@H]5CC[C@]43C)[C@@H]12	.	/	.	/	.	/	/	/	/	/	/
COc1cccc(NC(=O)CCCn2c(=O)c3cccn3c3cccnc32)c1	.	?	.	.	.	.	?	?	.	.	?
